Experimental data published in PubChem BioAssay.
Measured potencies and affinities stand elsewhere. Records with an inconclusive call do not appear. Active and inactive are the calls of the source. Unless noted, the rule behind the calls is not given here.

Assays:
[1] = cytotoxicity in PAX8-dependent RMG-1 cells, dose response, cell-based, cherry-pick (AID 687029;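 active = signal drop whose fitted half-maximal concentration is at most twice the top valid dose, in every test run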;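 note: cells exposed to compound for 96 hours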)
[2] = cytotoxicity in IOSE-T80 ovarian epithelial cells, dose response, selectivity assay for PAX8 inhibitor project, cell-based, cherry-pick (AID 687032;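 active = fitted half-maximal concentration for viability loss no higher than twice the top valid dose, in every repeat run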;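 note: cells exposed to compound for 96 h before reading; 0% = neutral control wells and -100% = 2 µM mitoxantrone kill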)
[3] = inhibitors of CMV-promoter luciferase reporter, dose response, counter-screen for Pax8 inhibitor project, cell-based, HEK293, luminescence, dry powder (AID 743020;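 active = signal-lowering compounds whose fitted half-maximal concentration is at or below twice the top tested dose in every run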;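 note: HEK293 cells stably expressing the CMV luciferase reporter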)
[4] = non-specific cell cytotoxicity, dose response, cytotoxicity control for PAX8 inhibitor project, plate reader, dry powder samples (AID 743021)
[5] = IGROV1 ovarian cancer cell cytotoxicity, dose response, PAX8 inhibitor project, plate reader, dry powder samples (AID 743043);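 note: more negative means fewer viable cells or more cytotoxicity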
[6] = NIH:OVCAR-3 ovarian cancer cell cytotoxicity, dose response, PAX8 inhibitor project, plate reader, dry powder samples (AID 743044); conditions: max activity: at 35 µM, active compounds read low unless noted
[7] = IOSE-T80 ovarian epithelial cell cytotoxicity, dose response, cytotoxicity control for PAX8 inhibitor project, plate reader, dry powder samples (AID 743045);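 note: 0% = neutral control median and -100% = positive control median; more negative values mean more cell killing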
[8] = A2780 ovarian cancer cell cytotoxicity, dose response, cytotoxicity control, plate reader, dry powder samples (AID 743046);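 note: 0% = neutral control wells and -100% = cytotoxic reference compound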
[9] = cytotoxicity in OVCAR8 ovarian cancer cells, dose response, PAX8 project, cell-based, plate reader, dry powder samples (AID 743197)

Measured: max activity

COc1ccc(S(=O)(=O)Nc2ccc3c(c2)CC(=O)N([C@H](C)CO)C[C@H](C)[C@@H](CN(C)Cc2ccc(-c4ccccc4)cc2)O3)cc1
inactive: [1] | [2] | [3] | [4] | [5] | [6] 36.7% [at 2.1 µM, active compounds read low] | [7] | [8] | [9]

C[C@@H]1CN([C@H](C)CO)C(=O)Cc2cc(NC(=O)Nc3ccc(F)cc3)ccc2O[C@H]1CN(C)C(=O)Nc1ccc(C(F)(F)F)cc1
inactive: [1] | [2] | [3] | [4] | [5] | [6] -34.3% | [7] | [8] | [9]

C[C@@H]1CCCCO[C@H](CN(C)Cc2ccncc2)[C@H](C)CN([C@@H](C)CO)C(=O)c2cc(NC(=O)Nc3ccc(C(F)(F)F)cc3)ccc2O1
inactive: [1] | [2] | [3] | [4] | [5] | [6] -11.1% [at 0.26 µM, active compounds read low] | [7] | [8] | [9]

COc1cccc(S(=O)(=O)N(C)C[C@H]2OCc3ccccc3-c3c(n(C)c4ccccc34)C(=O)N([C@@H](C)CO)C[C@H]2C)c1
inactive: [1] | [2] | [3] | [4] | [5] | [6] -13.7% | [7] | [8] | [9]

C[C@@H]1CCCCO[C@@H](CN(C)C(=O)C2CCCCC2)[C@H](C)CN([C@H](C)CO)C(=O)c2cc(NS(=O)(=O)c3ccc(Cl)cc3)ccc2O1
inactive: [1] | [2] | [3] | [4] | [5] | [6] -13.3% [at 0.5 µM, active compounds read low] | [7] | [8] | [9]

C[C@@H]1CCCCO[C@H](CN(C)Cc2ccccc2)[C@H](C)CN([C@H](C)CO)C(=O)c2cc(NC(=O)Nc3ccc(C(F)(F)F)cc3)ccc2O1
inactive: [1] | [2] | [3] | [4] | [5] | [6] -9.62% | [7] | [8] | [9]

O=C(c1ccc(F)cc1)N1C[C@@H]2N[C@H](C1)C2c1ccc(-c2ccc(F)cc2)cc1 (stereo partly drawn)
inactive: [1] | [2] | [3] | [4] | [5] | [6] -17.2% [at 4.2 µM, active compounds read low] | [7] | [8] | [9]

C[C@@H]1CN([C@@H](C)CO)C(=O)c2cc(NS(=O)(=O)c3ccc(Cl)cc3)ccc2O[C@@H](C)CCCCO[C@H]1CN(C)Cc1ccc(C(F)(F)F)cc1
inactive: [1] | [2] | [3] | [4] | [5] | [6] 22.1% [at 16 µM, active compounds read low] | [7] | [8] | [9]

C[C@@H]1CN([C@H](C)CO)C(=O)c2cc(NC(=O)c3ccccc3)ccc2O[C@@H](C)CCCCO[C@H]1CN(C)Cc1ccc(C(F)(F)F)cc1
inactive: [1] | [2] | [3] | [4] | [5] | [6] -5.41% [at 0.5 µM, active compounds read low] | [7] | [8] | [9]

C[C@@H]1CN([C@@H](C)CO)C(=O)c2ccccc2-c2ccccc2CO[C@H]1CN(C)Cc1ccccc1C(F)(F)F
inactive: [1] | [2] | [3] | [4] | [5] | [6] 28.3% [at 16 µM, active compounds read low] | [7] | [8] | [9]

C[C@@H]1CN([C@@H](C)CO)C(=O)Cc2cc(NC(=O)Nc3ccc(C(F)(F)F)cc3)ccc2O[C@H]1CN(C)Cc1ccc(Cl)c(Cl)c1
inactive: [1] | [2] | [3] | [4] | [5] | [6] 9.21% [at 0.26 µM, active compounds read low] | [7] | [8] | [9]

CCCC#Cc1ccc([C@@H]2[C@H]3CN(S(=O)(=O)c4ccccc4F)CCCCN3[C@H]2CO)cc1
inactive: [1] | [2] | [3] | [4] | [5] | [6] 36.9% [at 8 µM, active compounds read low] | [7] | [8] | [9]

C[C@@H]1CCCCO[C@H](CN(C)C(=O)Nc2ccc(F)cc2)[C@@H](C)CN([C@@H](C)CO)C(=O)c2cc(NC(=O)Nc3ccc(C(F)(F)F)cc3)ccc2O1
inactive: [1] | [2] | [3] | [4] | [5] | [6] 19.8% [at 0.26 µM, active compounds read low] | [7] | [8] | [9]

O=C(C1CCC1)N1CC(=O)N2[C@H](C1)[C@H](c1ccc(C#Cc3cccc(F)c3)cc1)[C@@H]2CO
not listed: [6] | [8] | [9]
inactive: all other assays above

C[C@H]1CCCCO[C@@H](CN(C)S(=O)(=O)c2cccs2)[C@@H](C)CN([C@@H](C)CO)C(=O)c2cc(NS(=O)(=O)c3ccc(Cl)cc3)ccc2O1
not listed: [6] | [8] | [9]
inactive: all other assays above

C[C@@H]1CN([C@H](C)CO)C(=O)c2cc(NC(=O)c3ccncc3)ccc2O[C@@H](C)CCCCO[C@H]1CN(C)Cc1ccc(C(F)(F)F)cc1
inactive: [1] | [2] | [3] | [4] | [5] | [6] 14.3% [at 0.5 µM, active compounds read low] | [7] | [8] | [9]

C[C@@H]1CN([C@H](C)CO)C(=O)c2c(c3ccccc3n2C)-c2ccccc2CO[C@H]1CN(C)S(=O)(=O)c1cccc(F)c1
inactive: [1] | [2] | [3] | [4] | [5] | [6] -15.8% [at 0.26 µM, active compounds read low] | [7] | [9]

C[C@@H]1CN([C@@H](C)CO)C(=O)c2cc(NC(=O)Nc3cccc4ccccc34)ccc2O[C@@H]1CN(C)Cc1ccc2c(c1)OCO2
inactive: [1] | [2] | [3] | [4] | [5] | [6] 8.89% | [7] | [9]

C[C@@H]1CCCCO[C@@H](CN(C)Cc2ccc(C(F)(F)F)cc2)[C@H](C)CN([C@@H](C)CO)C(=O)c2cc(NS(=O)(=O)c3ccccc3)ccc2O1
inactive: [1] | [2] | [3] | [4] | [5] | [6] 11.3% [at 2.1 µM, active compounds read low] | [7] | [8] | [9]

CC(C)CC#Cc1ccc([C@@H]2[C@@H](CO)N3CCCCN(S(=O)(=O)c4ccc(F)cc4)C[C@H]23)cc1
inactive: [1] | [2] | [3] | [4] | [5] | [6] 15.4% [at 16 µM, active compounds read low] | [7] | [9]

C[C@@H]1CN([C@@H](C)CO)S(=O)(=O)c2ccc(C#Cc3ccccc3F)cc2O[C@@H]1CN(C)C(=O)c1ccc2c(c1)OCO2
not listed: [6] | [8] | [9]
inactive: all other assays above

COc1cccc(S(=O)(=O)N2CC[C@@H]3[C@H](CO)Nc4ccc(C5=CCCCC5)cc4[C@@H]32)c1
inactive: [1] | [2] | [3] | [4] | [5] | [6] 12.1% [at 0.5 µM, active compounds read low] | [7] | [9]

C[C@H](CO)N1C[C@H](C)[C@H](CN(C)Cc2ccc(Cl)c(Cl)c2)OCCCC[C@H](C)Oc2ccc(NC(=O)Nc3ccccc3)cc2C1=O
inactive: [1] | [2] | [3] | [4] | [5] | [6] -25.9% [at 0.26 µM, active compounds read low] | [7] | [9]

N#Cc1cccc(-c2ccc3c(c2)[C@@H]2[C@@H](CCN2S(=O)(=O)c2ccc(F)cc2)[C@@H](CO)N3)c1
inactive: [1] | [2] | [3] | [4] | [5] | [6] 5.91% | [7] | [9]

Cc1noc(C)c1NC(=O)Nc1cccc2c1O[C@H](CN(C)Cc1ccc(C(F)(F)F)cc1)[C@H](C)CN([C@@H](C)CO)C2=O
inactive: [1] | [2] | [3] | [4] | [5] | [6] -18.3% | [7] | [9]

C[C@H]1CCCCO[C@H](CN(C)C(=O)Nc2ccc(C(F)(F)F)cc2)[C@@H](C)CN([C@@H](C)CO)C(=O)c2cc(NC(=O)c3ccncc3)ccc2O1
inactive: [1] | [2] | [3] | [4] | [5] | [6] -23.2% [at 0.26 µM, active compounds read low] | [7] | [8] | [9]

C[C@@H]1CN([C@@H](C)CO)C(=O)c2cccc(NC(=O)c3ccncc3)c2O[C@@H]1CN(C)S(=O)(=O)c1cccs1
inactive: [1] | [2] | [3] | [4] | [5] | [6] 14.9% [at 2.1 µM, active compounds read low] | [7] | [9]

C[C@@H]1CN([C@@H](C)CO)C(=O)c2cc(N(C)C)ccc2O[C@@H]1CN(C)Cc1ccc(Oc2ccccc2)cc1
inactive: [1] | [2] | [3] | [4] | [5] | [6] -18.3% | [7] | [8] | [9]

C[C@@H]1CN([C@H](C)CO)C(=O)c2cc(NS(=O)(=O)c3ccc(F)cc3)ccc2O[C@@H](C)CCCCO[C@H]1CN(C)Cc1ccccc1
inactive: [1] | [2] | [3] | [4] | [5] | [6] 22.1% [at 1 µM, active compounds read low] | [7] | [9]
